In PubChem BioAssay AID1508635 (National Center for Advancing Translational Sciences (NCATS), 2021):
Records with an inconclusive call do not appear. Active and inactive are the calls of the source. The call rests on the fitted dose curve; in most records, active means well fitted inhibition curve with a large enough effect; inconclusive means small, poorly fitted or top-dose-only effect; inactive means no such curve, though single readings can be large or run the other way. Numbered stars: 1 amine (or outer) side, 2 acyl side, 3 side chain; on linkers, the order of the positions; unused ones are H or OH. Square brackets hold non-standard residues; d marks the D form. Peptide text beside a SMILES is read from it. X1 = O=C([C@@H](CC(O)CCl)O[*:1])[*:2]; aIle = CC[C@@H](C)[C@H](N)C(=O)O; NMeV = CN[C@H](C(=O)O)C(C)C; NMeA = CN[C@@H](C)C(=O)O; βAla = NCCC(=O)O

System: zebrafish Abcb4 (ABCB1 homolog)
Assay: qHTS for characterization and localization of zebrafish homologs of the human ABCB1 multidrug transporter: ABCB4 transfected cells
Source text: The zebrafish has emerged as a potential model to study the blood-brain barrier (BBB) given its similarities with mammalian systems. However, little information has been available with regard to homologous ATP-binding cassette transporters expressed at the zebrafish BBB. Two transporters that are highly expressed at the human BBB are P-glycoprotein (P-gp, encoded by the ABCB1 gene) and ABCG2 (encoded by the ABCG2 gene). In this study, we focus on characterization of P-gp homologs in the zebrafish, which has two genes that are homologous to human ABCB1 - abcb4 and abcb5. We generated stably-transfected cell lines to determine their substrate specificities. […] Zebrafish abcb4 also colocalized with claudin 5 expression in brain endothelial cells.
A high-throughput screen was performed as previously described on empty vector transfected cells, P-gp-overexpressing MDR-19 cells and cells transfected with full-length zebrafish abcb4 (ZF Abcb4) or abcb5 (ZF Abcb5). Briefly, cells were plated into 1536-well plates at a density of 500 cells/well in 5 uL media. P-gp substrate compounds (approximately 90) selected from our previous study were then added at varying concentrations using a 1536-head pin tool (Kalypsis, San Diego, CA) and plates were incubated at 37C in 5% CO2 for 72 h. CellTiter-Glo reagent (Promega) was dispensed into the wells, incubated for 5 min and luminescence was read on a ViewLux instrument (Perkin-Elmer).
Cytotoxic compounds were defined as those that yielded a curve class of -1.1, -1.2, -2.1, -2.2, -2.3, or -2.4, a maximum response of >50% and an AC50 of < 10 uM. All compounds from screening analysis were tested in Vector (empty vector control), MDR-19 (P-gp overexpressing), zebrafish abcb4 (ZF Abcb4) and abcb5 (ZF Abcb5) expression cell lines.
1. Tobie D Lee, Olivia W Lee, Kyle R Brimacombe, Lu Chen, Rajarshi Guha, Sabrina Lusvarghi, Bethilehem G Tebase, Carleen Klumpp-Thomas, Robert W Robey, Suresh V Ambudkar, Min Shen, Michael M Gottesman, Matthew D Hall. A High-Throughput Screen of a Library of Therapeutics Identifies Cytotoxic Substrates of P-glycoprotein. […]

For CC[C@@H](C)[C@@H]1NC(=O)[C@@H]2CCCN2C(=O)[C@@H](CC(O)CCl)OC(=O)CCNC(=O)[C@H](C)N(C)C(=O)[C@H](C(C)C)N(C)C1=O (stereo partly drawn) (cyclo([NMeA][βAla][X1]P[aIle][NMeV])), which Potency is on record?
Its Potency is “inactive”.

With C[C@@H]1[C@@H](CC(C[C@H]2O[C@@H]3O[C@]4(C)CC[C@@H]5[C@H](C)CC[C@@H]([C@H]2C)[C@@]35OO4)C[S+](=O)([O-])c2ccc(COC(=O)N(C)C)cc2)O[C@@H]2O[C@]3(C)CC[C@H]4[C@H](C)CC[C@@H]1[C@@]24OO3 (stereo partly drawn) as the molecule, how does the Potency read?
The Potency was 2350 nM (active).

C=CCON=C(C[C@H]1O[C@@H]2O[C@]3(C)CC[C@@H]4[C@H](C)CC[C@@H]([C@H]1C)[C@@]24OO3)[C@H]1O[C@@H]2O[C@]3(C)CC[C@H]4[C@H](C)CC[C@@H]([C@@H]1C)[C@@]24OO3 was tested. Which Potency did it give?
The Potency was 1870 nM (active).
